Test results as given in PubChem BioAssay (Tox21).
Results filed as inconclusive are left out. A number with no mark means an inactive call. Activity calls are given as the source filed them. The call rests on the fitted dose curve; in most records, active means well fitted inhibition curve with a large enough effect in the repeat runs; inconclusive means weak or mixed curves; inactive means no such curve, though single readings can be large or run the other way.

Target: Cytochrome P450 2C9 (Homo sapiens) (UniProt P11712)
Assay: Cytochrome P450 Family 2 Subfamily C Member 9 (CYP2C9) small molecule antagonists: luciferase reporter qHTS assay (AID 1671198); further: nearly all actives have a fitted effect of over 50% in size
Settings: P450-Glo CYP2C9 enzyme assay, luciferin luminescence; series mostly up to 115 µM; activity change, negative = inhibition: at the top concentration
From the text: U.S. Tox21 Program National Center for Advancing Translational Sciences [NCATS] U.S. Environmental Protection Agency [EPA] National Institutes of Environmental Health Sciences [NIEHS] National Toxicology Program [NTP] U.S. Food and Drug Administration [FDA] Tox21 Assay Overview: Cytochrome P450 (CYP) enzymes are membrane-bound hemeproteins that play a key role in metabolism of drugs and xenobiotics. Evaluation of the effect of chemicals on CYP isozymes is useful to minimize the adverse drug reactions and toxicities in drug development process. Tox21 chemicals were tested for their effect on CYP enzyme activities by using P450-Glo (TM) screening systems (Promega Corporation, Madison, WI). These systems provide a luminescent method containing proluciferin substrates and are converted to luciferin products by CYP isozymes. The luciferin products formed are detected with a luciferin detection reagent, and the amount of light produced is proportional to CYP activity. P450-Glo (TM) CYP2C9 screening system (Catalog. No. V9790) was used to detect the compounds that interfere in CYP2C9 activity.
Tox21 Assay Protocol Summary: Two ul of enzyme-substrate mix was dispensed into medium binding white/solid 1536-well plates (Greiner Bio-One North America Inc., Monroe, NC) using a BioRaptr Flying Reagent Dispenser (FRD, Beckman Coulter, Brea, CA). […] The assay plates were incubated at room temperature for 10 min. Then 2 ul of NADPH regeneration solution was added to each well of the assay plates using an FRD and incubated at 37C for 1 h. The reaction was stopped by adding 4 ul of detection reagent using an FRD and after 20 min incubation at room temperature the luminescence signal was measured using a ViewLux plate reader (Perkin Elmer, Shelton, CT). Data were expressed as relative luminescence units.
On the % scale 0 is the no-effect control and ±100 the full control effect; potency means the concentration at half of the fitted maximal effect.

Sequence of Cytochrome P450 2C9 (Homo sapiens) (P11712 whole entry, looked up): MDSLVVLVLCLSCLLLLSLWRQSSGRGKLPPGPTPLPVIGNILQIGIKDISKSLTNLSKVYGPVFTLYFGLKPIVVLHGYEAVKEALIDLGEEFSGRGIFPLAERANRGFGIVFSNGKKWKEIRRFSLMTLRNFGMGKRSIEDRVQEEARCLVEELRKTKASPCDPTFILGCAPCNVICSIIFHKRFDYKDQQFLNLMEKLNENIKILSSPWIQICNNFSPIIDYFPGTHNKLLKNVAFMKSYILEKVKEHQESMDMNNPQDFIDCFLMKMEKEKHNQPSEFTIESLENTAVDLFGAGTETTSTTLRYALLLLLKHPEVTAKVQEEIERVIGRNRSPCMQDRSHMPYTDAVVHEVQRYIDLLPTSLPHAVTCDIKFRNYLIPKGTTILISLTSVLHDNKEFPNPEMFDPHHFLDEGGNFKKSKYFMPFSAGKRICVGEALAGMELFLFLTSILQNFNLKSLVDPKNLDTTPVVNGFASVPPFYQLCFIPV

| SMILES | activity change, negative = inhibition | Potency |
| --- | --- | --- |
| c1ccc(CCc2ccccc2)cc1 | -12.5% |  |
| O=C(O)CC(C(=O)O)S(=O)(=O)O (stereo not given) | -18.2% |  |
| CC(C)=CCC/C(C)=C/C#N | -7.54% |  |
| CN(C)CCCN(C)CCCN(C)C | -5.73% |  |
| O=C(O)CNC(=O)c1ccc(CO)o1 | 9.84% |  |
| CCCCS(=O)(=O)N[C@@H](Cc1ccc(OCCCCC2CCNCC2)cc1)C(=O)O | -4.12% [at 53 µM] |  |
| CC1=CC(=O)[C@H]2C[C@@H]1C2(C)C | -14.7% |  |
| NC(CCC(=O)O)C(=O)O (stereo not given) | -13.3% |  |
| O=C(O)CCCC[P+](c1ccccc1)(c1ccccc1)c1ccccc1 | 0.314% [at 53 µM] |  |
| CCN1C=CN(C)C1C (stereo not given) | -3.79% |  |
| CC(C)(C#N)Nc1nc(Cl)nc(NC2CC2)n1 | 21.3% |  |
| Cc1ccc(-c2ccccc2C#N)cc1 |  | 15.5 µM (active) |
| C=CCOCC(O)CO (stereo not given) | -3.09% |  |
| CCOC(=O)C1=NOC(c2ccccc2)(c2ccccc2)C1 |  | 7.1 µM (active) |
| OCCc1ccccn1 | -13.9% |  |
| C[N+]12CCC(CC1)C(OC(=O)C(O)(c1ccccc1)c1ccccc1)C2 (stereo not given) | 2.17% [at 53 µM] |  |
| CC1=CCC(O)(C(C)C)CC1 (stereo not given) | -7.91% |  |
| CCN(C=O)CC | -10.1% |  |
| COCCOCC(OC)OC | 9.82% [at 53 µM] |  |
| Cc1ccnc(NS(=O)(=O)c2ccc(N)cc2)n1 | 15.1% [at 53 µM] |  |

| SMILES | activity change, negative = inhibition | Potency |
| --- | --- | --- |
| O=C(O)Cc1csc(-c2ccc(Cl)cc2)n1 | -6.69% [at 53 µM] |  |
| COc1cc2c(cc1OC)-c1cc3ccc(OC)c(OC)c3c[n+]1CC2 | -2.33% |  |
| CCCC(=O)O[C@]1(C(=O)CC)CC[C@H]2[C@@H]3CCC4=CC(=O)CC[C@]4(C)[C@H]3[C@@H](O)C[C@@]21C |  | 15.5 µM (active) |
| CC(=O)O[C@@]12CO[C@@H]1C[C@H](O)[C@@]1(C)C(=O)[C@H](O)C3=C(C)[C@@H](OC(=O)[C@H](O)[C@@H](NC(=O)OC(C)(C)C)c4ccccc4)C[C@@](O)([C@@H](OC(=O)c4ccccc4)[C@H]21)C3(C)C | -1.53% [at 53 µM] |  |
| CC1(C)[C@@H]2CC[C@@]1(C)[C@H](O)C2 | -8.79% |  |
| CC[N+](CC)(CC)CCOc1cccc(OCC[N+](CC)(CC)CC)c1OCC[N+](CC)(CC)CC | -9.89% [at 53 µM] |  |
| CC(C)(N)C#N | -6.52% |  |
| CN1[C@@H]2CC[C@H]1CC(OC(=O)C(O)c1ccccc1)C2 (stereo not given in full) | 3.84% [at 53 µM] |  |
| OCCCCCO | -18.9% |  |
| Cc1nc2ccc(CN(C)c3ccc(C(=O)N[C@@H](CCC(=O)O)C(=O)O)s3)cc2c(=O)[nH]1 | -6.19% [at 53 µM] |  |
| CCOC(=O)COC(=O)c1ccccc1C(=O)OCC |  | 31.7 µM (active) |
| Nc1ccncc1N | 10.9% [at 53 µM] |  |
| C[N+]1(C)CCCC(OC(=O)C(O)(c2ccccc2)c2ccccc2)C1 (stereo not given) | -4.27% [at 53 µM] |  |
| C[C@H]1[C@H](NC(=O)/C(=N/OC(C)(C)C(=O)O)c2csc(N)n2)C(=O)N1S(=O)(=O)O (stereo in doubt) | -4.52% [at 53 µM] |  |
| Cc1coc2ccccc2c1=O | -3.77% [at 53 µM] |  |
| C=CCCC(=O)O | -4.4% |  |
| C=COC(=O)C(C)(CC)CCC(C)C (stereo not given) | -6.77% |  |
| NCCCC[C@H](N[C@@H](CCc1ccccc1)C(=O)O)C(=O)N1CCC[C@H]1C(=O)O | -2.74% [at 53 µM] |  |
| C[C@H]1C[C@H]2[C@@H]3CCC4=CC(=O)C=C[C@]4(C)[C@H]3C(=O)C[C@]2(C)[C@@]1(O)C(=O)CO |  | 13.8 µM (active) |
| CC(=O)Nc1ccc(OCC(O)CNC(C)C)cc1 (stereo not given) | -1.46% [at 53 µM] |  |
